Assay outcomes: PubChem BioAssay, Buhrlage Lab, Dana-Farber Cancer Institute and Novartis Institutes for BioMedical Research (Cambridge, Mass)
An excerpt weighted towards active compounds, which were near 12% of everything screened.
USP10 inh: inhibitors of human USP10 deubiquitinase; Q14694; purified USP10, Ub-rhodamine fluorescence, 60 min; inhibition, % at 20 µM; actives 1.1% (n = 47,000); AID 1645856
USP30 inh: human USP30 deubiquitinase inhibition | Q70CQ3 | purified USP30, Ub-rhodamine cleavage fluorescence | inhibition, % at 25 µM | actives 5.3% (n = 47,000) | AID 1645860
UCHL1 inh: blocks human UCHL1 ubiquitin-rhodamine cleavage | P09936 | purified UCHL1, Ub-rhodamine cleavage fluorescence | inhibition, % at 20 µM | actives 0.2% (n = 47,000)
USP7 inh: inhibitors of human USP7 deubiquitinase. Q93009. purified USP7, Ub-rhodamine cleavage fluorescence. inhibition, % at 20 µM. actives 0.3% (n = 47,000). AID 1645854
USP8 block: blocks human USP8 ubiquitin-rhodamine cleavage. purified USP8, Ub-rhodamine cleavage fluorescence, 30 min. inhibition, % at 20 µM. actives 4.2% (n = 47,000)
USP17 inh: human USP17-like deubiquitinase inhibition; A8MUK1; purified USP17, Ub-rhodamine cleavage fluorescence, 3 h; inhibition, % at 50 µM; actives 6.5% (n = 47,000); AID 1645855
Target sequence (A8MUK1 whole entry, looked up): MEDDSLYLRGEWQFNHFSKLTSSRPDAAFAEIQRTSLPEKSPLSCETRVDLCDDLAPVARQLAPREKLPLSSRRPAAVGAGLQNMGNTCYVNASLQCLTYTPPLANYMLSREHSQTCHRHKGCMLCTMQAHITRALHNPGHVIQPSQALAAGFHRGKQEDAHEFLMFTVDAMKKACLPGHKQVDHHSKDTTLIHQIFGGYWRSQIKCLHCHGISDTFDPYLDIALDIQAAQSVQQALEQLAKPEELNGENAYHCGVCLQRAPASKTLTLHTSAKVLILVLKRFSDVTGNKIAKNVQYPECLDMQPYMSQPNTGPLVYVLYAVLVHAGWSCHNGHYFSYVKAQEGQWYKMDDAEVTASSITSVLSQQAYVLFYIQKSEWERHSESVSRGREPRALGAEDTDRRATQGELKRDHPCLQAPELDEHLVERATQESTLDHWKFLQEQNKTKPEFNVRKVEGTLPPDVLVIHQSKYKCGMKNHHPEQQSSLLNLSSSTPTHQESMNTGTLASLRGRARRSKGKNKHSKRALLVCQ
Starred values were filed as active, the others as inactive; i = inactive. Rule as the data show it: active = inhibition above about 30%; inactive = the rest.

SMILES	USP10 inh	USP30 inh	UCHL1 inh	USP7 inh	USP8 block	USP17 inh
CCCCNC(=O)c1cc2cccnc2n(Cc2ccccc2)c1=O	-2	24	3	-28	-7	69*
COc1ccccc1-c1cc([C@H]2CN3CC[C@H]2C[C@@H]3CN)n(C)n1	-9	-199	-66	-46	54*	0
CCCCCCC(O)CCCCCC/C=C/[C@H](O)[C@@H](OC(C)=O)[C@H](O)[C@H](N)C(=O)O (stereo partly drawn)	-12	-24	-6	-9	-24	35*
CN(C[C@H]1CN2CC[C@H]1C[C@@H]2CNC(=O)Nc1cccc(F)c1)c1ccccc1	-1	40*	0	-12	-28	-27
c1ccc(CN2CC[C@@H]3[C@@H](CO[C@@H]3CNc3ncccn3)C2)nc1	-2	-16	-1	-3	-60	-30
CC12CN3CC(c4ccccc4)(CN(C1)C3c1ccccc1)C2=O (stereo not drawn)	3	19	3	3	20	4
O=C(CNC(=O)c1ccccc1Br)Nc1ccc(Br)cc1C(=O)c1ccccc1	6	43*	5	-58	4	22
CN1CCc2c(C#N)c(N3CCOCC3)n3cnnc3c2C1	-1	-24	-5	-5	4	-8
CO[C@H]1[C@@H](O)[C@H](C)O[C@H](O[C@H]2[C@H](Oc3cccc4c(O)c5c(=O)oc6ccc(C)c7c(=O)oc(c34)c5c67)O[C@H](C)[C@H](O)[C@@H]2O)[C@@H]1O	-15	-6	-162	-160	-329	78*
CC[C@@H]1[C@@H](C)O[C@@](O)([C@@H](C)[C@H](O)[C@H](C)[C@H]2OC(=O)/C=C/C=C/[C@H](C)[C@@H]([C@@H](C)[C@@H](O)[C@H](C)[C@@]3(O)C[C@@H](O[C@H]4C[C@H](O)[C@H](O)[C@H](C)O4)[C@H](CC)[C@@H](C)O3)OC(=O)/C=C/C=C/[C@@H]2C)C[C@H]1O[C@H]1C[C@H](O)[C@H](O)[C@H](C)O1	1	-87	13	51*	-15	9
O=C(Nc1ccncc1)N1CCC2(CC1)C(=O)Nc1c(Oc3ccccc3)cccc12	-1	-18	3	-14	-307	-37
CC1CC[C@@]2(NC1)O[C@H]1C[C@H]3[C@@H]4CC=C5C[C@@H](O)CC[C@]5(C)[C@H]4CC[C@]3(C)[C@H]1[C@@H]2C (stereo partly drawn)	-7	38*	2	1	-5	52*
COc1ccc2nc(C(=O)N[C@@H]3COC(=O)[C@H](C(C)(C)O)N(C)C(=O)CN(C)C(=O)CNC(=O)[C@@H]4[C@@H](OC(C)=O)CC=NN4C(=O)[C@H](NC(=O)c4nc5ccc(OC)cc5cc4O)COC(=O)[C@H](C(C)(C)O)N(C)C(=O)CN(C)C(=O)CNC(=O)[C@@H]4[C@@H](OC(C)=O)CC=NN4C3=O)c(O)cc2c1	-16	-114	-9	-31	-32	-38
CC(C)[C@@H]1NC(=O)[C@H](C)OC(=O)[C@@H](C(C)C)NC(=O)[C@@H](C(C)C)OC(=O)[C@H](C(C)C)NC(=O)[C@H](C)OC(=O)[C@@H](C(C)C)NC(=O)[C@@H](C(C)C)OC(=O)[C@H](C(C)C)NC(=O)[C@H](C)OC(=O)[C@@H](C(C)C)NC(=O)[C@@H](C(C)C)OC1=O	3	0	1	0	5	-8
CC[C@@H]1[C@@H](O)N2C3C[C@H]1C1[C@@H](O)[C@]4(C[C@@H]12)c1ccccc1N(C)C34 (stereo partly drawn)	3	-15	0	1	2	-7
CN(C)[C@@H]1C(=O)C(C(N)=O)=C(O)[C@@]2(O)C(=O)C3=C(O)c4c(O)cccc4[C@@](C)(O)[C@H]3C[C@@H]12	-3	-99	21	-74	0	51*
N#Cc1cnn2c1NC(c1ccco1)CC2C(F)(F)F (stereo not drawn)	-6	-201	-38	-40	-16	-64
O=C(Nc1cccnc1)[C@H]1CC[C@@H]2[C@@H](CCN2Cc2ccco2)O1	-3	-3	1	4	-102	-7
COc1cc(N2CC[C@@H]3OCCN(C)[C@H]3CC2)ncn1	-1	33*	0	3	-1	11
CCC(CC(C)C(=O)O)C(=O)CC/C1=C/C(C)C/C(C)=C/C(C)C(O)C(C)CCC(CCCC/C=C/C(C)CCC(C)OC(=O)CC(CC(=O)O)C(=O)O)OC(=O)CC(C(=O)O)CC(=O)OC1 (stereo not drawn)	15	32*	-1	3	6	0
COCCN1CCO[C@@H]2CCN(C(=O)c3ccno3)CC[C@H]21	-2	-43	-3	-1	-87	-23
COc1cccc2oc3c4c(cc(OC)c3c(=O)c12)OC1OC=CC41O (stereo not drawn)	0	-37	4	7	-2	11
CCN1CCC2(COCc3c(C)nc(NCC4CC4)nc32)C1 (stereo not drawn)	-7	-61	-4	-6	-13	-5
CN1C(=O)[C@]23CC4=CC=C[C@H](O)[C@H]4N2C(=O)[C@@]1(CO)SS3	-2	50*	-5	-1	-8	-18
O=C(CNC(=O)OCc1ccccc1)Nc1ccc(Br)cc1C(=O)c1ccccc1Cl	25	-6	-1	3	1	77*
SMILES	USP10 inh	USP30 inh	UCHL1 inh	USP7 inh	USP8 block	USP17 inh
CC1CCN(C[C@H]2CN3CC[C@H]2C[C@@H]3CNC(=O)Nc2ccccc2)CC1	-3	8	-2	2	-2	0
Cc1cccc(COc2ccc(C3SCC(=O)Nc4n[nH]c(C)c43)cc2)c1 (stereo not drawn)	7	21	8	-24	86*	56*
Cc1[nH]nc2c1C(c1cccc(F)c1)SCC(=O)N2 (stereo not drawn)	3	-2	-4	-3	3	-3
CC1(C)NC(=O)[C@H](CCCCCC(=O)C2CO2)NC(=O)[C@H]2CCCN2C(=O)[C@H](Cc2ccccc2)NC1=O (stereo partly drawn)	4	19	-2	2	1	0
CN(C)[C@@H]1C(=O)C(C(N)=O)=C(O)[C@@]2(O)C(=O)C3=C(O)c4c(O)cccc4[C@@](C)(O)C3[C@H](O)[C@@H]12 (stereo partly drawn)	62*	50*	90*	89*	50*	84*
C=CC(C)(C)C12C=C(OC)C(=O)N3/C(=C/c4cnc[nH]4)C(=O)NC31N(OC)c1ccccc12 (stereo not drawn)	-12	-229	-23	-26	-110	-40
CCCCCC(O)c1c(O)cc2c(c1O)C(=O)c1c(O)cc(O)cc1C2=O (stereo not drawn)	33*	i	6	-104	-16	58*
COc1ccc(-c2cc([C@H]3CN4CC[C@H]3C[C@@H]4CO)n(C)n2)cc1OC	-1	20	4	7	-2	7
